The list is not random: actives were taken first. Their share in the collection is about 3.5%.
MITF primary: human MITF inhibition, primary screen | O75030 | AlphaScreen MITF homodimerization, bead proximity signal | inhibition, % at 2.6 µM | 650,000 tested, 0.91% active; in the data active = inhibition above about 50%;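 also: 0% = vehicle wells with protein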
GPR151 activ: activators of human GPR151; Q8TDV0; PathHunter beta-arrestin GPR151 cells, luminescence; activation, % at 11.2 µM; 650,000 tested, 1% active; in the data active = activation above about 4.9%;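 also: 0% = median of compound wells and 100% = cells with positive control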
Target sequence (Q8TDV0 whole entry, looked up): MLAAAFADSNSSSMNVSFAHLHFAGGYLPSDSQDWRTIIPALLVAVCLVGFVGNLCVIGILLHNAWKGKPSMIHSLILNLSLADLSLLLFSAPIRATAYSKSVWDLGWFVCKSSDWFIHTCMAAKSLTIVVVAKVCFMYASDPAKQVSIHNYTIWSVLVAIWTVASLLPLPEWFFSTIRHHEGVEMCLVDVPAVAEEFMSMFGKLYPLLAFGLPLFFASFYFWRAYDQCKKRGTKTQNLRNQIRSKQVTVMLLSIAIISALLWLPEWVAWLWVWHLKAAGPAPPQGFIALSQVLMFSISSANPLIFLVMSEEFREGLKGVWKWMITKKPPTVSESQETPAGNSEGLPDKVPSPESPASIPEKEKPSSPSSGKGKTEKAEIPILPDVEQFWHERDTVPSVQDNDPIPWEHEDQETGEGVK
FBW7 act: activators of human E3 ligase FBW7; Q969H0; AID 1259310; AlphaScreen FBW7–phospho-cyclin E peptide binding, activator screen; 650,000 tested, 0.13% active; normalized activity (activation), % at 26.1 µM; in the data active = normalized activity above about 1.9%;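 also: purified mutant Fbw7 with reduced substrate affinity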
TEAD-YAP block: TEAD-YAP interaction inhibition; inhibition, % at 9.12 µM; HEK-TIYL cells, TEAD-Gal4/YAP UAS-luciferase luminescence; 640,000 tested, 1.4% active; AID 1259422; in the data active = inhibition above about 32%;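 also: 0% = median of test compound wells and 100% = reference inhibitor wells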
MITF confirm: confirmation of human MITF inhibitors; 4,700 tested, 16% active; shares compounds with MITF primary; inhibition, % at 2.6 µM; AlphaScreen MITF homodimerization, biotin/His-MITF beads;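 active = inhibition above a cutoff derived from the DMSO control wells, cut at about 28% in these data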;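 also: 0% = MITF dimer wells with DMSO only; inhibitors lower the bead chemiluminescence by keeping MITF from dimerizing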
AlphaScreen DR: AlphaScreen optical interference, dose response counter-screen; AID 1259373; 480 tested, 6% active; shares compounds with MITF primary; AlphaScreen optical interference counterscreen, cell-free; IC50, µM; call rule not given here
AlphaScreen intf2: counter-screen: compounds optically interfering with AlphaScreen; 4,700 tested, 7.6% active; inhibition, % at 2.6 µM; shares compounds with MITF primary; AID 1259376; LysRS AlphaScreen counterscreen, signal interference, triplicate;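 active = inhibition above a cutoff derived from the DMSO control wells, cut at about 30% in these data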
The depositor's hits bear a star; . = no result given; ! = repeats disagree.

SMILES | MITF primary | GPR151 activ | FBW7 act | TEAD-YAP block | MITF confirm | AlphaScreen intf2 | others
O=C(c1cc2n(n1)C(C(F)(F)F)CC(c1ccc(Cl)cc1)N2)N1CCN(c2cccc(Cl)c2)CC1 (configuration not stated) | -21.7 | 0.6 | 0.4 | -8.0 | . | .
CN(C)c1c([N+](=O)[O-])cc([N+](=O)[O-])c2cccnc12 | 54.0* | 1.1 | -0.6 | 6.8 | 19.2 | 68.0*
COc1cc(CNCc2ccncc2)cc(OC)c1OC | 58.1* | -0.8 | 0.0 | -1.1 | -0.9 | -5.0
CCN(CC)C(=O)C1CCCN(c2ccc([N+](=O)[O-])cc2[N+](=O)[O-])C1 (configuration not stated) | -4.4 | 0.7 | 0.0 | 8.7 | . | .
CCc1ccccc1NC(=O)CSCc1cc(=O)[nH][nH]1 | 16.6 | -0.6 | -0.1 | 16.4 | . | .
O=[N+]([O-])c1ccccc1S(=O)(=O)N1CCN(c2ncccn2)CC1 | -2.4 | 0.4 | 0.0 | -2.3 | . | .
Cc1c(C)n(C(=O)CN2CCN(c3ccccn3)CC2)c2ccccc12 | 18.1 | -1.5 | 0.1 | -0.3 | . | .
COc1ccc2c3c(cccc13)C(=O)N(C)C2=O | 66.9* | -0.3 | 0.0 | -4.8 | 76.0* | 0.6 | AlphaScreen DR=>6.48
COc1cc(C#N)ccc1OCC(=O)Nc1ccc(Cl)c([N+](=O)[O-])c1 | -7.0 | -1.6 | -0.1 | -0.4 | . | .
O=C(CNCC1CCCCC1)Nc1ccccc1N1CCOCC1 | 66.0* | -0.2 | 0.0 | -8.0 | 7.8 | 16.8
COc1cccc(CN2CCN(Cc3cccnc3)CC2)c1 | 79.4* | -1.1 | 0.1 | -3.8 | -11.4 | -0.2
Cc1cccc(C(=O)OC/C(O)=C(\C#N)c2nc3ccccc3[nH]2)c1O | 22.8 | 1.0 | 0.0 | -6.0 | . | .
O=C1N/C(=C/c2ccc(-c3ccccc3[N+](=O)[O-])o2)C(=O)N1Cc1ccc(Cl)cc1 | 8.3 | -1.0 | -0.1 | 3.0 | . | .
O=C(NC1CCN(C(=O)CN2CCOCC2)CC1)c1ccccc1F | 69.1* | -0.6 | 0.7 | -0.8 | -11.9 | -10.7
COc1ccc(CN2CCC(N3CCN(c4ccccc4)CC3)CC2)cc1OC | 55.7* | -1.7 | 0.0 | 18.9 | -6.4 | -9.7
CCn1c(=O)[nH]c(=O)c2c(C(F)(F)F)cc(-c3cccs3)nc21 | 9.4 | -0.7 | 0.4 | 3.6 | . | .
COCCNCCOc1cccc(Cl)c1Cl | 72.1* | 0.5 | 0.0 | 2.1 | 12.7 | 16.4
COc1ccc(/C=C/C(=O)Nc2ccc(S(=O)(=O)N3CCCC3)cc2)cc1 | -4.4 | 1.1 | -0.2 | 14.3 | . | .
CN1CCN(CC(=O)Nc2ccc(C(=O)N3CCCC3)cc2)CC1 | 34.0 | -0.6 | 0.7 | 5.3 | . | .
COc1cc(/C=C/C(=O)Nc2nnc(C(F)(F)F)s2)cc(OC)c1OC | 52.2* | -1.1 | 0.0 | 10.4 | 4.6 | 13.2
Cc1cc2nc3s/c(=C/c4cc5c(cc4[N+](=O)[O-])OCO5)c(=O)n3c2cc1C | 0.5 | 1.9 | 0.0 | -5.5 | . | .
COc1cc(CN2CCN(Cc3ccccc3Cl)CC2)cc(OC)c1 | 69.0* | 1.2 | 0.2 | 1.6 | 5.2 | -2.0
COc1cc(O)c(C)c(O)c1 | 14.3 | -2.3 | 0.1 | -4.3 | . | .
Cc1ccc(C(C)(C)C)c(OCCNCCN)c1 | 79.8* | -0.8 | -0.2 | -2.6 | 3.0 | 3.6
CCCCc1ccc(NC(=O)COc2coc(CN3CCc4ccccc43)cc2=O)cc1 | 11.6 | -1.2 | -0.1 | 7.9 | . | .
SMILES | MITF primary | GPR151 activ | FBW7 act | TEAD-YAP block | MITF confirm | AlphaScreen intf2 | others
CN1CCN(CC(=O)Nc2ccc(N3CCCCCC3)cc2)CC1 | 55.4* | 0.2 | -0.3 | -2.6 | -12.6 | 37.2*
CC(C)(CNC(=O)c1ccc(C(F)(F)F)cc1)N1CCOCC1 | -4.3 | -0.6 | -0.1 | 1.1 | . | .
CCN1CCN(C/C=C/c2ccc(N(C)C)cc2)CC1 | 9.0 | 0.2 | -0.3 | -0.2 | . | .
CCCNC(=O)C(Cc1ccccc1)NS(=O)(=O)c1ccc(Cl)cc1 (configuration not stated) | 14.0 | 0.6 | 0.0 | -0.6 | . | .
CCN1CCN(CC(=O)NCc2ccccc2OC)CC1 | 99.1* | -0.6 | 0.0 | -6.3 | 2.8 | 12.8
CS(=O)(=O)N1CCN(Cc2cccc([N+](=O)[O-])c2)CC1 | 72.3* | -1.3 | 0.2 | 4.4 | 6.7 | 16.5
COc1cc(/C=N/NC(=O)CCN2CCN(C)CC2)ccc1O | 22.8 | 0.0 | 0.3 | -4.4 | . | .
Cc1ccc2c(c1C)C(C)(C)C1(C=Nc3c(ccc4ncccc34)O1)N2C (configuration not stated) | 57.0* | 1.5 | -0.3 | 2.7 | 52.2* | 51.9*
CCCCNC(=S)NNC(=O)C12CC3CC(CC(C3)C1)C2 | -7.3 | 1.4 | 0.1 | -7.7 | . | .
O=C(C(c1ccccc1)c1ccccc1)N1CCN(Cc2ccncc2)CC1 | 62.4* | -0.7 | 0.1 | 4.2 | -8.3 | -9.8
CCOC(=O)/C(C(N)=O)=C(\O)C(=O)/C=C(\O)c1ccc(C)cc1 | 0.0 | 0.9 | -0.2 | -4.9 | . | .
Cc1cc(NC(=O)CN2CCN(c3ccc(F)cc3)CC2)no1 | 54.1* | 0.1 | 0.1 | -0.9 | 3.6 | 2.9
CC(=O)Nc1ccc(NC(=O)c2cc3c(=O)n4ccccc4nc3n2C)cc1 | -3.7 | 0.1 | -0.2 | 0.9 | . | .
COCCn1cc(C(=O)NCCC2=CCCCC2)c2c3ccccc3n(C)c2c1=O | -7.2 | 1.1 | 0.1 | -7.9 | . | .
OCC1(Cc2ccccc2)CCN(Cc2cccc3nonc23)CC1 | 0.0 | 2.2 | -0.2 | 1.6 | . | .
CN(C(=O)c1cccs1)C(Cc1ccccc1)C1CCN(C(=O)c2ccn(C)n2)CC1 (configuration not stated) | 73.8* | -0.2 | 1.5 | -23.9 | 5.6 | -1.3
O=C(CN1CCN(c2ccccn2)CC1)N(Cc1ccccc1)Cc1ccccc1 | 90.8* | 0.6 | -0.3 | -0.7 | 10.1 | 13.2
N#Cc1ccc(C(=O)N(CCCCN2C(=O)c3ccccc3C2=O)c2ccc(F)cc2F)cc1 | 13.8 | 0.2 | -0.2 | 10.4 | . | .
O=C(Cc1ccccc1)N1CCC(N2CCN(c3ccccc3)CC2)CC1 | 55.1* | 1.2 | 0.1 | 4.6 | -1.8 | 3.4
Brc1ccc(CN2CCN(c3ccccn3)CC2)cc1 | 52.6* | -0.3 | 0.3 | 8.6 | -2.0 | 2.7
COc1cc(CN(C)CCN(C)C)cc(OC)c1 | 63.7* | -0.6 | 0.0 | -2.9 | 1.2 | -1.2
COc1cc(OC)cc(-c2nc3n(n2)C(c2ccc(F)cc2)C2=C(CCCC2=O)N3)c1 (configuration not stated) | -4.0 | 0.6 | 0.2 | -9.2 | . | .
O=[N+]([O-])c1ccccc1S(=O)(=O)N1CCN(Cc2cccs2)CC1 | 54.6* | 1.5 | -0.3 | -4.3 | 9.1 | 13.4
CC1(C2CCN(Cc3cc4ccccc4s3)CC2)NC(=O)NC1=O (configuration not stated) | -1.1 | -0.4 | 0.1 | 11.0 | . | .
O=C(CN1CCC(N2CCCCC2)CC1)c1ccc2c(c1)OCCO2 | 58.3* | 2.7 | -0.1 | -5.8 | 11.0 | 16.1

From PubChem BioAssay
